The results in this text go back to PubChem BioAssay.

Structures are written as SMILES. Calls of active or inactive are those of the source. Unless noted, how the calls were made is not given here.

Assay [1] is described as follows: anti-His antibody binders, primary screen, artefact control for SMM control protein annotation, biochemical, small-molecule microarray, 635 nm fluorescence (AID 1128).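 Further: score merges feature fluorescence with signal-to-noise for each printed compound spot.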 To be noted: anti-His Alexa647 antibody binding, higher = more signal.
The subject of assay [2] is Human papillomavirus type 1a E7 protein (residues 1-88). In words: HPV1a E7 small-molecule binders, primary screen, biochemical, small-molecule microarray, residues 1-88, 635 nm (AID 1129). To be noted: small-molecule microarray binding, fluorescence 635 nm; higher = more signal.
For assay [3], the target named is Focal adhesion kinase 1 (Homo sapiens) (UniProt Q05397). Put plainly: small-molecule microarray binders of FAK, primary screen, biochemical, 635/667 nm fluorescence, BSA, DTT (AID 1130).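 Further: composite of spot emission at 667 nm and signal to noise over triplicate slides.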 As to conditions: PTK2 binding, 635 nm fluorescence, higher = more signal.
In assay [4] the test system is Fibrinogen (Alexa647-labelled). In words: fibrinogen binders on compound microarrays, profiling panel, artefact control for SMM control-protein annotation, biochemical, small-molecule microarray, 635/667 nm fluorescence (AID 1131).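 Further: z-score merges 667 nm fluorescence with per-spot signal-to-noise over triplicate slides.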 As to conditions: fibrinogen-A647 binding fluorescence, higher = more signal.
Assay [5] has as its target Follistatin (Homo sapiens) (UniProt P19883). Put plainly: follistatin binders on small-molecule microarrays, primary screen, biochemical, small-molecule microarray, 635/667 nm fluorescence (AID 1132). To be noted: FST binding, 635 nm fluorescence, higher = more signal.
The target of assay [6] is Fibroblast growth factor 2 (Homo sapiens) (UniProt P09038). In words: FGF2 binders on small-molecule microarrays, primary screen, biochemical, small-molecule microarray, 635/667 nm fluorescence (AID 1133). To be noted: small-molecule microarray binding, FGF2, fluorescence 635/667; higher = more signal.
A short description of assay [7]: mitochondrial membrane potential change in A549 cells, profiling panel, cell-based, JC-1 fluorescence, basal, 24 h, 100 nL (AID 1138).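 Further: A549 lung adenocarcinoma cells under basal conditions with no added stimulus; test concentration not given here.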 To be noted: higher = more signal.
The next assay concerns Lefty1. In words: Lefty1 binders on small-molecule microarrays, primary screen, biochemical, small-molecule microarray, 635/667 nm fluorescence (AID 1139). To be noted: small-molecule microarray binding, fluorescence 635/667; higher = more signal.
Assay [8] deals with wheat germ agglutinin (Triticum aestivum), Alexa647-labelled. In words: wheat germ agglutinin binders on compound microarrays, profiling panel, artefact control for SMM control-protein annotation, biochemical, small-molecule microarray, 635/667 nm fluorescence (AID 1140).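 Further: score merges 667 nm feature emission with signal to noise over triplicate slides.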 To be noted: WGA-A647 binding, 635 nm fluorescence, higher = more signal.
The target of assay [9] is Luciferin 4-monooxygenase (Photinus pyralis) (UniProt P08659). Put plainly: firefly luciferase enzyme inhibitors, primary screen, biochemical, luminescence, purified enzyme, 2006 set (AID 1141).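 Further: cell-free assay with purified firefly luciferase at 100 ng per well in PBS; test concentration not given here.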 As to conditions: SteadyGlo luminescence, 30 min, higher = more signal, called active from +8 up or from −8 down.
For assay [10], the system named is Wnt5a (protein binding on small-molecule microarray). Put plainly: Wnt5a binders on small-molecule microarray, primary screen, biophysical, 635/667 nm fluorescence (AID 1142).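 Further: fluorescence read at 667 nm with signal to noise per printed feature.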 As to conditions: 635 nm fluorescence, higher = more signal.
Assay [11] is described as follows: cell viability in Huh7 cells, primary screen, cytotoxicity control for HCV replication inhibitor project, CellTiter-Glo luminescence, basal, 48 h (AID 1143).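 Further: Huh7 hepatoma cells carrying a hepatitis C replication reporter with no stimulus; test concentration not given here.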 As to conditions: Huh7 HCV replicon, higher = more signal, called active from +8 up or from −8 down.
A short description of assay [12]: P. aeruginosa biofilm formation inhibitors, primary screen, PAO1 strain, BacTiter-Glo luminescence, LB-PBS (AID 1144). To be noted: 12 h, higher = more signal.
Assay [13] is described as follows: CREB reporter modulators without forskolin, primary screen, cell-based, PC12, CRE-LacZ reporter, unstimulated (AID 1145). To be noted: no forskolin, luminescence, 4.5 h, higher = more signal, called active from +8 up or from −8 down.
Assay [14] can be described thus: CREB reporter modulators under forskolin, primary screen, cell-based, PC12, CRE-LacZ reporter, forskolin-stimulated (AID 1146).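 Further: PC12 cells with 6xCRE LacZ reporter stimulated by forskolin 10 µM; beta-galactosidase reporter signal reflecting CREB driven transcription.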 As to conditions: luminescence, 4.5 h, higher = more signal, called active from +8 up or from −8 down.
The target in assay [15] is Streptavidin (Streptomyces avidinii) (UniProt P22629). Put plainly: streptavidin binders on small-molecule microarray, primary screen, artefact control for SMM compound annotation, biophysical, 635/667 nm fluorescence (AID 1147).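 Further: signal reflects streptavidin binding to arrayed compounds as a control protein.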 As to conditions: streptavidin binding, higher = more signal.
Assay [16] is described as follows: small-molecule binders of probe aInhba, primary screen, biochemical, small-molecule microarray, 635/667 nm fluorescence (AID 1148).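 Further: score merges 667nm spot fluorescence with signal-to-noise for antibody binding to printed compounds.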 As to conditions: higher = more signal.
For assay [17], the target named is Torsin-1A (Homo sapiens) (UniProt O14656). In words: torsin A binders from cell lysate, primary screen, small-molecule microarray, wild-type, 635/667 nm (AID 1149). As to conditions: COS7 hTOR1A-WT lysate, 635 nm fluorescence, higher = more signal.
Assay [18] shares this target. In words: small-molecule binders of mutant TOR1A in lysate, primary screen, cell lysate, small-molecule microarray, COS7 lysate, 635/667 nm fluorescence (AID 1150).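 Further: score pools 667 nm emission and signal to noise measuring lysate protein binding.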 As to conditions: COS7 hTOR1A mutant lysate, 635 nm fluorescence, higher = more signal.
The test system of assay [19] is Sonic hedgehog protein (Shh). In words: small-molecule binders of Shh protein, primary screen, biochemical, small-molecule microarray, 635/667 nm fluorescence (AID 1151).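 Further: Shh protein binding to compounds spotted on small-molecule microarray slides; score combines spot fluorescence intensity with signal-to-noise across triplicate slides.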 As to conditions: small-molecule microarray binding, 635 nm fluorescence; higher = more signal.

Chain of Fibroblast growth factor 2 (Homo sapiens) (P09038 whole entry, looked up): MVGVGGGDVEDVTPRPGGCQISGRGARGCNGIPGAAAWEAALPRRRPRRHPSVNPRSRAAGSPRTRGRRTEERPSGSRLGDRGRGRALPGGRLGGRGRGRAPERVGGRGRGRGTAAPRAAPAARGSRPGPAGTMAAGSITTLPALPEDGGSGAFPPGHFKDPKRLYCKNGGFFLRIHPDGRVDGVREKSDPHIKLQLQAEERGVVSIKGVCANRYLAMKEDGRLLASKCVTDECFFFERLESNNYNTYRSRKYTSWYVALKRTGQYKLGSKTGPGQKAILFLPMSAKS
Chain of Focal adhesion kinase 1 (Homo sapiens) (Q05397 whole entry, looked up): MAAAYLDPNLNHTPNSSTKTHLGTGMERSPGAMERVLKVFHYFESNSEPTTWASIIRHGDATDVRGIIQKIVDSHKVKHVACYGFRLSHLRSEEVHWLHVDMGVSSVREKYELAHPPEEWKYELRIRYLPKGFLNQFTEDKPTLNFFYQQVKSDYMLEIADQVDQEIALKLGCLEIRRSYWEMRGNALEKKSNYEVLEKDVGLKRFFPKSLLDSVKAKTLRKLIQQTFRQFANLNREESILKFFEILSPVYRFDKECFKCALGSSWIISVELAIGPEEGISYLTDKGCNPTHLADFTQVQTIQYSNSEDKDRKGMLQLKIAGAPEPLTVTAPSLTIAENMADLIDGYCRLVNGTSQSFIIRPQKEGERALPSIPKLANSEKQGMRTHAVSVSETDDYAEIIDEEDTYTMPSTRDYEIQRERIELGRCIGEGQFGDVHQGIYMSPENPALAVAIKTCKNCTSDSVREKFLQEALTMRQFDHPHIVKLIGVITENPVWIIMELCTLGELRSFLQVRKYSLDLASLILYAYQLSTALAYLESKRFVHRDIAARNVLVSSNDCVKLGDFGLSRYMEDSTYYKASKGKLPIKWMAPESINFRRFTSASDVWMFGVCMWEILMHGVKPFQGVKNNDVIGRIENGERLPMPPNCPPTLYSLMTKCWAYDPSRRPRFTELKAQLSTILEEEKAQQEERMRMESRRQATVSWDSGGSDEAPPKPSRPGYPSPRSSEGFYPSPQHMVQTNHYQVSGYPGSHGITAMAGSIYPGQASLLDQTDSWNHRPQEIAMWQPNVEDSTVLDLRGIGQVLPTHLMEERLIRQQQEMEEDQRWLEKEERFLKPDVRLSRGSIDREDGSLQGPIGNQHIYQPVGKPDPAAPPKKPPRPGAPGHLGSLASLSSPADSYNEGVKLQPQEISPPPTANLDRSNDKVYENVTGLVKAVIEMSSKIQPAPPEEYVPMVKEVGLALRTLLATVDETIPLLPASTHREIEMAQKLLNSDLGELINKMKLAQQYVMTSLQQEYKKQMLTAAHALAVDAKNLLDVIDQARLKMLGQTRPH
Chain of Luciferin 4-monooxygenase (Photinus pyralis) (P08659 whole entry, looked up): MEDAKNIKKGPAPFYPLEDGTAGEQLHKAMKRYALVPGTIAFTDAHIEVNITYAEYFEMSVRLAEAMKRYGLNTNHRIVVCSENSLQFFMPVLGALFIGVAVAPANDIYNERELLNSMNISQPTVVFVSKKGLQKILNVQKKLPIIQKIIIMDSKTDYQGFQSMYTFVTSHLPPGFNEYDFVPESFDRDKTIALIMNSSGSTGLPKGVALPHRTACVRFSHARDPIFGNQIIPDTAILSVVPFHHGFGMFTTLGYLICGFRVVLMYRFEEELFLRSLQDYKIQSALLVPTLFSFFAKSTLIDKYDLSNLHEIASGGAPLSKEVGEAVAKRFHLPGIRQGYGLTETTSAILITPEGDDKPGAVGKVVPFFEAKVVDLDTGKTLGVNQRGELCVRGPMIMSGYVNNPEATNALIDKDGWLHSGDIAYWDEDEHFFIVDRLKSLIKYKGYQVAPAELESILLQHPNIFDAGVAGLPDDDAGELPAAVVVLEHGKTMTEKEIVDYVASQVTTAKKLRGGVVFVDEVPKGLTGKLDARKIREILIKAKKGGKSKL
Chain of Torsin-1A (Homo sapiens) (O14656 whole entry, looked up): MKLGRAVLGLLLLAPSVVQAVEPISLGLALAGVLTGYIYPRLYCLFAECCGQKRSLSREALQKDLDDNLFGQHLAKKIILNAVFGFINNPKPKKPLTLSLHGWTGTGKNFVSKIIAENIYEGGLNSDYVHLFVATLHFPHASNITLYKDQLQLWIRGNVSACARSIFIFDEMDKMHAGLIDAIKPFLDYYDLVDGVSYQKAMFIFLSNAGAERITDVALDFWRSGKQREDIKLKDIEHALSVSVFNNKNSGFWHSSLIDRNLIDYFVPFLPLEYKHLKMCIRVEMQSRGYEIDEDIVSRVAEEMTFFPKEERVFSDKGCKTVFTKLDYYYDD
Chain of Streptavidin (Streptomyces avidinii) (P22629 whole entry, looked up): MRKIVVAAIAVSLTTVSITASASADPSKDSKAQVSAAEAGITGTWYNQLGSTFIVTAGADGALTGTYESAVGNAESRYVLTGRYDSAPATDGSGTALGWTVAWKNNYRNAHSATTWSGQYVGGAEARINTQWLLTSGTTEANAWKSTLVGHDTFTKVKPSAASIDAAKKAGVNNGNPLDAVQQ
Chain of Follistatin (Homo sapiens) (P19883 whole entry, looked up): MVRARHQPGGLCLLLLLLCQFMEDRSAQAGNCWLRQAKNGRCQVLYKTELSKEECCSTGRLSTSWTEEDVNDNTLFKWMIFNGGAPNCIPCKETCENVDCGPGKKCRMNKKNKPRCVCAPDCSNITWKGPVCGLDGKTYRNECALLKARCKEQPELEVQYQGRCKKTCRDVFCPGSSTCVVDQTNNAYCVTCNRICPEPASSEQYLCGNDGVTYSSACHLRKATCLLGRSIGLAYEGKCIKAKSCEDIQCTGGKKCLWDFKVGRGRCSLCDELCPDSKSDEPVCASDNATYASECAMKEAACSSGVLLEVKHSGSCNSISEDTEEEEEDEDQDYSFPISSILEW

As for `CC(C)(C)N1C(=O)[C@H]2[C@H]3[C@H](O)[C@H](O)CC(=O)[C@@H]3CC[C@H]2C1=O`, the composite z-score is -0.0303 in [1]; 0.237 in assay [2]; -0.0066 in assay [3]; -0.642 in assay [4]; 0.539 in [5]; 1.08 in [6]. Besides, the composite z-score was 0.49 with Lefty1; 0.138 in [8]; -0.0326 in assay [10]; 0.179 in assay [15]; -0.109 in assay [16]; 0.236 in the assay with Torsin-1A (Homo sapiens) [17]. Further, the composite z-score in the assay with Torsin-1A (Homo sapiens) [18] is 0.261; in assay [19], 0.525. Moreover, the z-score is -0.662 in [7]; 0.166 (inactive) in assay [9]; -1.07 (inactive) in assay [11]; -0.25 (inactive) in [12]; -0.93 (inactive) in assay [13]; -0.785 (inactive) in [14].
Consider `CC(C)CCN1CCc2nc(COc3ccccc3)c3c(c2C1)CO[C@@H](C)C3`, for which the composite z-score in [1] was 0.683; in assay [2], 0.132; in [3] it was 0.233; in assay [4], 0.602; in assay [5] it was 0.0413; in assay [6], -0.0961. Also, the composite z-score turned out to be 0.0377 in the assay with Lefty1; 0.451 in [8]; 0.0335 in assay [10]; 0.414 in assay [15]; 0.0649 in assay [16]; 0.335 with Torsin-1A (Homo sapiens) [17]. Besides, the composite z-score with Torsin-1A (Homo sapiens) [18] was 0.434; in [19] it was -0.284. Besides, the z-score is 1.71 in [7]; -0.781 (inactive) in assay [9]; -0.265 (inactive) in assay [11]; -0.372 (inactive) in [12]; 3.36 (inactive) in [13]; -1.3 (inactive) in assay [14].
On to `O=C1CCCC(C2=CCCCC2=O)C1` (stereo not given), for which the composite z-score in assay [1] was -0.496; in [2] it was -0.624; in assay [3] it was 0.26; in assay [4], -0.67; in assay [5], 1.01; in assay [6] it was 0.567. The composite z-score with Lefty1 was 1.02; in assay [8] it was -0.397; in [10], 0.18; in assay [15] it was -0.15; in [16], -0.0288; in the assay with Torsin-1A (Homo sapiens) [17] it was 0.217. Moreover, the values for the composite z-score (in the assay with Torsin-1A (Homo sapiens) [18]; in [19]) were 0.37 and 0.626, respectively. Also, the z-score in [7] is 0.475; in assay [9], -0.242 (inactive); in assay [11], 0.211 (inactive); in assay [12] it was 0.0656 (inactive); in [13] it was 0.019 (inactive); in [14] it was -0.222 (inactive).
With `C[n+]1ccc(-c2ccc(CO)cc2)cc1`, the composite z-score is 0.658 in assay [1]; -0.676 in assay [2]; -0.332 in [3]; -0.168 in assay [4]; 1.55 in assay [5]; 1.35 in assay [6]. Also, the composite z-score is 1.61 with Lefty1; 1.48 in assay [8]; -0.0113 in assay [10]; 2.72 in assay [15]; -0.0209 in assay [16]; 0.565 with Torsin-1A (Homo sapiens) [17]. For the same molecule, the values for the composite z-score (in the assay with Torsin-1A (Homo sapiens) [18]; in [19]) were 1.67 and 2.14, respectively. Moreover, the z-score is -0.666 in assay [7]; -0.288 (inactive) in assay [9]; 0.0559 (inactive) in [11]; 0.466 (inactive) in [12]; 0.919 (inactive) in assay [13]; 0.723 (inactive) in assay [14].
In the case of `O=C1C[C@@H](O)[C@@H](O)[C@@H]2[C@@H]3C(=O)N(Cc4ccc5c(c4)OCO5)C(=O)[C@@H]3CC[C@H]12`, the composite z-score is 0.324 in [1]; 0.923 in assay [2]; 0.381 in assay [3]; 0.735 in assay [4]; 0.243 in assay [5]; 0.19 in assay [6]. Besides, the composite z-score with Lefty1 was 0.428; in assay [8], -0.203; in assay [10], -0.005; in [15], 0.139; in assay [16], -0.152; in the assay with Torsin-1A (Homo sapiens) [17], 0.0825. Besides, the composite z-score was found to be 0.339 with Torsin-1A (Homo sapiens) [18] and 0.256 in [19]. Moreover, the z-score in [7] is 0.733; in assay [9], -0.56 (inactive); in assay [11], -0.104 (inactive); in assay [12], -0.396 (inactive); in [13] it was 0.516 (inactive); in [14], 0.244 (inactive).
